In PubChem BioAssay (Tox21):
A number with no mark means an inactive call. The source made the active and inactive calls. Calls come from the whole dose curve; as a rule, active = well fitted curve in the direction sought with a large enough effect in the signal ratio in the repeat runs (not every such curve was filed as active); inconclusive = weak or mixed curves, or effect the other way; inactive = no such curve, though single readings can be large or run the other way; the % refers to the signal ratio.

What follows are compounds tested against Estrogen receptor (Homo sapiens) (UniProt P03372) (assay: qHTS assay to identify small molecule antagonists of the estrogen receptor alpha (ER-alpha) signaling pathway (AID 743069)). Details: HEK293 ER-alpha-UAS-bla, beta-lactamase ratio, antagonist mode; series mostly up to 69.4 µM; activity, negative = inhibition: at the top concentration.
Sequence of Estrogen receptor (Homo sapiens) (P03372 whole entry, looked up): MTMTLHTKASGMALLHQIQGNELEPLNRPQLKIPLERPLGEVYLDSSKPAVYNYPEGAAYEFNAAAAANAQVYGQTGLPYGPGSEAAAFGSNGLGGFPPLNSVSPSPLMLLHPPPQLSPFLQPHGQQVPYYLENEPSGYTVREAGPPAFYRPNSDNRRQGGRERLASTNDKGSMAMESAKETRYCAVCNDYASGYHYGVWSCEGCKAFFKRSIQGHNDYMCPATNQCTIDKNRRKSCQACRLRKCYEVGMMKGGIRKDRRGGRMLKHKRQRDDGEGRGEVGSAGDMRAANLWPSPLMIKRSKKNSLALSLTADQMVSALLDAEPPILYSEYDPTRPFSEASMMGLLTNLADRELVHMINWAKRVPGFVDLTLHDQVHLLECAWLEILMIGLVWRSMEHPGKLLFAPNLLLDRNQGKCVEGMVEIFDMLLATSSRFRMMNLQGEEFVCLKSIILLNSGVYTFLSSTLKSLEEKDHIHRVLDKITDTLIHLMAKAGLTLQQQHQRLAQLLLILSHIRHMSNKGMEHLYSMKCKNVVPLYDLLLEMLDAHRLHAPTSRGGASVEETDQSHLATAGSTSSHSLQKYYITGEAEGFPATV
Excerpt: National Center for Advancing Translational Sciences [NCATS]
NIH Chemical Genomics Center [NCGC]
U.S. Environmental Protection Agency [EPA]
National Institutes of Environmental Health Sciences [NIEHS]
National Toxicology Program [NTP]
U.S. Food and Drug Administration [FDA]
Estrogen receptor (ER), a nuclear hormone receptor, plays an important role in development, metabolic homeostasis and reproduction. Two subtypes of ER, ER-alpha and ER-beta have similar expression patterns with some uniqueness in both types. Endocrine disrupting chemicals (EDCs) and their interactions with steroid hormone receptors like ER causes disruption of normal endocrine function. To identify the compounds that inhibit ER signaling, an ER-alpha-UAS-bla GripTiteTM cell line (Invitrogen, Carlsbad, CA, USA) containing a beta-lactamase reporter gene under the control of an Upstream Activator Sequence (UAS) stably integrated into HEK293 cells was used to screen the Tox21 10K compound library.
Tox21 Assay Protocol Summary:
ER-alpha-bla cells were cultured in assay medium containing 2% charcoal stripped FBS overnight in the culture flasks before the assay was performed. The cells were dispensed at 5,000 cells/5 uL of assay medium per well into black wall/clear-bottom 1536-well plates using a Multidrop Combi (ThermoFisher Scientific, Waltham, MA) dispenser. After the assay plates were incubated at a 37C and 5% CO2 for 4 hr, 23 nL of compounds dissolved in DMSO, positive controls or DMSO only was transferred to the assay plate by a Pintool station (Kalypsys, San Diego, CA), followed by addition of 1 uL of 17beta-estradiol in assay medium using a Flying Reagent Dispenser (Aurora Discovery, San Diego, CA). The plates were incubated at 37C and 5% CO2 for 18 hr. Then 1 uL of LiveBLAzerTM B/G FRET substrate was added using a Flying Reagent Dispenser, the plates were incubated at room temperature for 2 hours, and fluorescence intensity was measured by an Envision plate reader (PerkinElmer, Shelton, CT).
% is set by controls: 0 for no effect and ±100 for the full control effect; potency is the fitted concentration of half-maximal effect.

Row | SMILES | activity, negative = inhibition | Potency
1 | CC(CO)Oc1ccccc1 (stereo not given) | -4.52% [at 79.1 µM] | 
2 | O=C(O)c1cc(=O)c2ccccc2o1 | 2.25% | 
3 | CC(C)(c1cc(Br)c(OCC(Br)CBr)c(Br)c1)c1cc(Br)c(OCC(Br)CBr)c(Br)c1 (stereo not given) | -9.04% | 
4 | CN1CCCCC1CCN1c2ccccc2Sc2ccc(S(C)=O)cc21 (stereo not given) |  | inactive
5 | ClCCl | -6.83% | 
6 | O=C(O)[C@H](O)[C@@H](O)[C@H](O[C@@H]1O[C@H](CO)[C@H](O)[C@H](O)[C@H]1O)[C@H](O)CO | -25.6% [at 32.6 µM] | 
7 | c1ccc(SSc2ccccc2)cc1 | -20.4% [at 79.1 µM] | 
8 | CC(C)CCCCCOC(=O)CCS | -20.8% | 
9 | COC(=O)Nc1nc2ccc(C(=O)c3ccccc3)cc2[nH]1 | -21.8% [at 32.6 µM] | 
10 | OCCN1CCN(CCCN2c3ccccc3Sc3ccc(C(F)(F)F)cc32)CC1 | -33.2% | 
11 | CCCC1CCC(=O)CC1 | -7.95% | 
12 | Cc1cccc(C(=O)O)c1O | 19.7% | 
13 | CC(C)(C)CC(C)(C)c1ccc(Nc2ccc(C(C)(C)CC(C)(C)C)cc2)cc1 | -8.94% [at 6.71 µM] | 
14 | CNc1ccc([N+](=O)[O-])cc1 | 11.1% | 
15 | COC(=O)c1ccccc1OC | 18.1% | 
16 | CCN1C(=O)c2ccccc2C1Nc1ccc(OCCN2CCCCC2)cc1 (stereo not given) | -19.7% | 
17 | NC(=O)c1cccc([N+](=O)[O-])c1 | 21.5% | 
18 | CC[N+](CC)(CC)CCOC(=O)C(C1CCCC1)C1CCCC1 | -19.1% | 
19 | Cc1c(C)c2c(c(C)c1O)CC[C@@](C)(CCC[C@H](C)CCC[C@H](C)CCCC(C)C)O2 |  | inactive
20 | CN1CCN(Cc2cc(-c3ccc4[nH]c(=O)oc4c3)co2)[C@@H](c2ccc(F)cc2)C1 |  | 47.1 µM [inhibitor] (active)

Row | SMILES | activity, negative = inhibition | Potency
21 | CC(C)OC(=O)C(O)(CC(=O)O)CC(=O)O | -9.11% | 
22 | O=C(Nc1ccc2c(O)c(N=Nc3ccc(N=Nc4ccc(S(=O)(=O)O)cc4)cc3)c(S(=O)(=O)O)cc2c1)c1ccccc1 | -20.1% | 
23 | Nc1nc2c(ncn2COCCO)c(=O)[nH]1 | 10.4% [at 32.6 µM] | 
24 | CCN(CC)C(=O)c1cc(S(=O)(=O)Cc2ccccc2)c(N2CCC(c3ccccc3)CC2)cc1N(CC)CCN(C)C | -9.28% [at 32.6 µM] | 
25 | COc1c(C)c2c(c(O)c1C/C=C(\C)CCC(=O)OCCN1CCOCC1)C(=O)OC2 |  | 3.38 µM [inconclusive] (active)
26 | Cc1c(C)c2c(c(C)c1OC(=O)c1cccnc1)CC[C@@](C)(CCC[C@H](C)CCC[C@H](C)CCCC(C)C)O2 | -2.91% | 
27 | OC1CCC(C2CCCCC2)CC1 (stereo not given) | 21.4% | 
28 | CCn1c2ccccc2c2cc([N+](=O)[O-])ccc21 | 23.1% | 
29 | O=C(O)c1cc(-c2ccc(F)cc2F)ccc1O | 19.8% [at 32.6 µM] | 
30 | Clc1sc(Cl)c(Cl)c1Cl | -8.05% | 
31 | Cc1cc(C(C)(C)C)cc(C)c1CC1=NCCN1 | 14.5% [at 32.6 µM] | 
32 | CN(C)Cc1ccccc1O | 11.9% | 
33 | OC[C@@H](O)[C@@H](O)CO | 8.92% | 
34 | CCC(=O)OC(=O)CC | -8.63% | 
35 | COC(C)=O |  | inactive
36 | C=C(CC)C(=O)c1ccc(OCC(=O)O)c(Cl)c1Cl |  | inactive
37 | CC(C)(C)NSc1nc2ccccc2s1 | -6.01% [at 79.1 µM] | 
38 | O=C(O)O | -5.09% [at 6.71 µM] | 
39 | CN(C)c1ccc(C(=C2C=CC(=[N+](C)C)C=C2)c2ccc(N(C)C)cc2)cc1 |  | 34.7 µM [cytotoxic] (active)
40 | Cc1cc(=O)oc2cc(O)cc(O)c12 | -25.9% [at 79.1 µM] | 
